Measured values reported in PubChem BioAssay (NCATS).
Results filed as inconclusive are left out. Active and inactive are the calls of the source. Calls follow the shape of the dose curve; as a rule, active = well fitted inhibition curve with a large enough effect; inconclusive = small, poorly fitted or top-dose-only effect; inactive = flat fitted curve, though single readings scatter.

What was measured:
Assay in all cases: qHTS profiling for inhibitors of Plasmodium falciparum proliferation (AID 504749); also: nearly all actives have a fitted effect of over 60% in size
Settings in all cases: P. falciparum in erythrocytes, SYBR Green DNA, 72 h; series mostly up to 28.7 µM
CP268 = tested on: CP268
In short: (§1)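 Each compound contacts P. falciparum-infected red blood cells for 72 h at 37 C; lysis buffer (Tris, EDTA, saponin, Triton X, SYBR Green I) is added and fluorescence measured next morning; values normalized to controls.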

CP269 = tested on: CP269
In short: as §1

CP286 = tested on: CP286
In short: as §1

CP291 = tested on: CP291
In short: as §1

CP297 = tested on: CP297
In short: as §1

CP305 = tested on: CP305
In short: as §1

CP315 = tested on: CP315
In short: as §1

CP325 = tested on: CP325
In short: as §1

CP329 = tested on: CP329
In short: as §1

CP335 = tested on: CP335
In short: as §1

DFO2036 = tested on: DFO2036
In short: as §1

DIV14 = tested on: DIV14
In short: as §1

DIV17 = tested on: DIV17
In short: as §1

DIV30 = tested on: DIV30
In short: as §1

Dd2 = tested on: Dd2
In short: as §1

ECU = tested on: ECU
In short: as §1

FAB9 = tested on: FAB9
In short: as §1

HB3 = tested on: HB3
In short: as §1

ICS = tested on: ICS
In short: as §1

GB4 = tested on: GB4
In short: as §1

Measured: Potency
Potency is read from the fitted curve at half-maximal effect.

Cc1cc2c(s1)Nc1ccccc1N=C2N1CCN(C)CC1
not listed: GB4
inactive: all other assays above

O=C(O)CCNC(=O)c1ccc(N=Nc2ccc(O)c(C(=O)O)c2)cc1
not listed: Dd2 | HB3
inactive: all other assays above

C[C@]12CCC(=O)C=C1CC[C@@H]1[C@H]2[C@@H](O)C[C@@]2(C)[C@H]1CC[C@]2(O)C(=O)CO
inactive: all assays above

CN(c1nccc(=O)[nH]1)C1CCN(c2nc3ccccc3n2Cc2ccc(F)cc2)CC1
active: ICS 10 µM
inactive: CP268 | CP286 | CP291 | CP305 | CP329 | CP335 | DFO2036 | FAB9 | HB3

O=C1CCc2ccc(OCCCCN3CCN(c4cccc(Cl)c4Cl)CC3)cc2N1
active: ICS 11.2 µM
not listed: CP286 | CP335 | DFO2036 | Dd2 | ECU | HB3
inactive: all other assays above

CC[C@]1(O)C[C@H]2CN(CCc3c([nH]c4ccccc34)[C@@](C(=O)OC)(c3cc4c(cc3OC)N(C=O)[C@H]3[C@@](O)(C(=O)OC)[C@H](OC(C)=O)[C@]5(CC)C=CCN6CC[C@]43[C@@H]65)C2)C1
active: CP286 0.0708 µM | CP291 3.38 µM | CP297 3.01 µM | DFO2036 1.78 µM | DIV30 3.38 µM | Dd2 0.199 µM | HB3 0.447 µM | ICS 0.1 µM

COCCCOc1ccnc(CS(=O)c2nc3ccccc3[nH]2)c1C (configuration not stated)
not listed: CP269 | CP297 | DIV14 | DIV17 | Dd2 | ICS
inactive: all other assays above

C=C(c1ccc(C(=O)O)cc1)c1cc2c(cc1C)C(C)(C)CCC2(C)C
active: ICS 8.91 µM
not listed: CP286 | CP335 | DIV14 | Dd2 | HB3
inactive: all other assays above

C=CCc1cc(OC)c(O)c(C(=O)NCCO)c1
not listed: CP291
inactive: all other assays above

CCC[C@@H]1C[C@@H](C(=O)N[C@@H]([C@H]2O[C@H](SC)[C@H](O)[C@@H](O)[C@H]2O)[C@@H](C)O)N(C)C1
inactive: FAB9
active: Dd2 0.0089 µM

Cc1cc(C2CCCCC2)n(O)c(=O)c1
active: CP269 5.73 µM | CP297 7.21 µM | CP305 5.73 µM | CP315 2.28 µM | CP325 5.73 µM | FAB9 3.55 µM | GB4 6.42 µM | ICS 3.55 µM
inactive: Dd2

Cc1c(C(=O)NN2CCCCC2)nn(-c2ccc(Cl)cc2Cl)c1-c1ccc(Cl)cc1
active: CP297 19 µM | DIV14 13.5 µM | DIV17 13.5 µM | DIV30 12 µM | ICS 11.2 µM

N=C(N)c1ccc2cc(OC(=O)c3ccc(N=C(N)N)cc3)ccc2c1
active: CP286 4.47 µM | CP305 4.78 µM | DIV14 7.57 µM | GB4 5.36 µM | ICS 7.08 µM

CN1CCC(=C2c3ccccc3CCc3sccc32)CC1
active: DIV14 4.78 µM | DIV17 4.26 µM | Dd2 5.01 µM | GB4 6.01 µM | ICS 8.91 µM
inactive: CP297 | CP315 | CP329 | ECU | FAB9

CCCCCCCCCCCCCCCCCCCCCCO
not listed: CP291
inactive: all other assays above

CCCCC(CC)COC(=O)C(C#N)=C(c1ccccc1)c1ccccc1 (configuration not stated)
active: ECU 8.91 µM
inactive: CP268 | CP269 | CP305 | CP315 | CP325 | CP329 | DIV14 | DIV17 | DIV30 | FAB9

Cc1cc(=O)oc2cc(O)ccc12
not listed: CP286 | CP297 | CP335 | DFO2036 | Dd2 | ECU | HB3 | ICS
inactive: all other assays above

CCCCCCCCOc1ccccc1C(=O)Nc1ccc(C(=O)OCC[N+](C)(CC)CC)cc1
inactive: FAB9
active: CP286 6.31 µM | CP335 6.01 µM | DFO2036 8.91 µM | ECU 10 µM | GB4 12 µM | ICS 8.91 µM

CCc1nc(N)nc(N)c1-c1ccc(Cl)cc1
inactive: CP268 | CP269 | CP286 | CP291 | CP305 | CP315 | CP325 | DFO2036 | Dd2
active: ECU 0.0501 µM | FAB9 0.0501 µM | GB4 0.019 µM | HB3 11.2 µM

NNc1nncc2ccccc12
inactive: CP291 | CP297 | CP315 | CP329
active: DIV14 6.42 µM | DIV17 5.1 µM | Dd2 3.98 µM | HB3 3.98 µM | ICS 1.41 µM

CCN(CCO)CCCC(C)Nc1ccnc2cc(Cl)ccc12 (configuration not stated)
active: FAB9 1.41 µM | HB3 1 µM
not listed: CP286 | CP291 | CP297 | DIV14 | ECU | GB4
inactive: all other assays above

Cc1ncc([N+](=O)[O-])n1CC(C)O (configuration not stated)
not listed: CP297
inactive: all other assays above

Cc1nc(Nc2ncc(C(=O)Nc3c(C)cccc3Cl)s2)cc(N2CCN(CCO)CC2)n1
active: DIV17 13.5 µM | DIV30 13.5 µM | GB4 15.1 µM | ICS 7.08 µM
inactive: CP268 | CP291 | CP305 | CP315 | CP325 | CP329 | CP335 | DFO2036 | FAB9

CC1=C(C)C(=O)C(C(CCCCCC(=O)O)c2ccccc2)=C(C)C1=O (configuration not stated)
not listed: CP297 | CP315 | DIV14 | DIV17 | DIV30 | GB4
inactive: all other assays above

Cc1cc(=O)c2c(O)c3c(O)cc(=O)c4c3c3c(cc(O)c1c23)C(C)(C)C=4O
inactive: FAB9
active: CP269 2.69 µM | CP286 1.58 µM | CP291 2.69 µM | CP305 3.38 µM | CP329 2.13 µM | CP335 2.39 µM | DFO2036 1.12 µM | DIV14 2.39 µM | DIV17 2.69 µM | Dd2 1.26 µM | ECU 2 µM | GB4 2.13 µM | HB3 2 µM | ICS 0.355 µM

O=C(O)c1cn(-c2ccc(F)cc2)c2cc(N3CCNCC3)c(F)cc2c1=O
inactive: DIV17 | DIV30 | ECU | FAB9 | HB3

Cc1ccc(NC(=O)c2ccc(CN3CCN(C)CC3)cc2)cc1Nc1nccc(-c2cccnc2)n1
active: CP269 15.1 µM | CP286 11.2 µM | DIV14 15.1 µM | DIV17 15.1 µM | DIV30 12 µM | Dd2 10 µM | ECU 8.91 µM | GB4 15.1 µM | ICS 11.2 µM

Cc1nc2n(c(=O)c1CCN1CCC(c3noc4cc(F)ccc34)CC1)CCCC2
active: ICS 12.6 µM
not listed: CP286 | CP335 | DIV14
inactive: all other assays above

O=C(OC1C[C@H]2CC[C@@H](C1)[N+]21CCCC1)C(O)(c1ccccc1)c1ccccc1 (some centres not stated)
active: CP286 3.98 µM | CP305 4.26 µM | CP329 4.78 µM | CP335 4.26 µM | DIV30 4.78 µM | Dd2 0.0891 µM | ECU 5.01 µM | GB4 4.26 µM

Nc1nc(Cl)nc2c1ncn2[C@H]1C[C@H](O)[C@@H](CO)O1
inactive: CP286 | DFO2036 | Dd2 | ECU | FAB9 | HB3 | ICS

COc1ccc2cc([C@H](C)C(=O)O)ccc2c1
not listed: CP286 | CP335 | ICS
inactive: all other assays above
